High-throughput results as filed in PubChem.
An excerpt weighted towards active compounds, which were near 2.1% of everything screened.
FUS yeast rescue: qHTS for Suppressors of FUS Proteinopathy: Primary screen using FUS-linked yeast assay. actives 0.24% (n = 390,000). S. cerevisiae FUS-expressing, growth rescue, OD600, 24 h. Potency, µM (doses to about 76.6 µM), most hits filed as activators;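 further: plate controls were DMSO vehicle for no effect and reference control for full effect; nearly all actives have a fitted effect of over 55% in size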
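Restored growth of FUS-toxic S. cerevisiae, read as 600 nm absorbance after 24 h at 30C in galactose medium (starting OD 0.005). Controls CP55940 and DMSO.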
Abeta yeast res: qHTS for compounds that reverse cellular toxicity of Amyloid beta (A-beta) peptide in yeast: Primary Screen | Potency, µM (doses to about 46.1 µM), most hits filed as activators | AID 1347071, 2019 | yeast expressing A-beta42, growth rescue, OD600, 48 h; response scale: 0% DMSO, 100% iron-clioquinol control | actives 0.063% (n = 410,000); further: nearly all actives have a fitted effect of over 55% in size
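Yeast A-beta toxicity model in growth medium with pinned compounds, 48 h at 30 C; growth read as absorbance at 600 nm. Normalized to FeCl3/clioquinol equimolar mix (positive) and DMSO (negative).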
TDP-43 yeast inh: qHTS of TDP-43 Inhibitors; TDP-43 expressing yeast growth rescue, BacTiter-Glo, 24 h; Potency, µM (series often up to 46.1 µM), for the others: at the top dose growth rescue (activation), hits mostly activators; actives 1.8% (n = 410,000); AID 652104, 2013; further: % of control where 0% means no effect; nearly all actives have a fitted effect of over 50% in size
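Readout is BacTiter-Glo luminescence of cell growth, so inhibitors register as activators. TDP-43-expressing yeast at OD600=0.02 in galactose medium, after raffinose pregrowth to mid-log, were incubated with compound for 24 hr at 30 deg C.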
aSyn yeast inh: qHTS of alpha-syn Inhibitors | Yeast expressing alpha-synuclein, growth rescue, BacTiter-Glo, 24 h | Potency, µM (titrated, usually from 46.1 µM), without a hit: at the highest dose growth rescue (activation), actives largely listed as activators | actives 0.14% (n = 370,000) | AID 652106, 2013; further: % of control where 0% means no effect; nearly all actives have a fitted effect of over 65% in size
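Rescue of yeast growth: cells expressing toxic alpha-synuclein, induced in galactose at OD600 0.02, incubated with compound 24 h at 30 C. ATP luminescence quantified growth; inhibitors of toxicity appear as activators.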
An asterisk follows results filed as active; i = inactive; ? = inconclusive; . = not tested or not shown; [ ] = dose if it differs, or a comment. The call rests on the fitted dose curve; in most records, active means well fitted curve in the direction sought with a large enough effect; inconclusive means small, poorly fitted or top-dose-only effect, or another doubt; inactive means no such curve, though single readings can be large; an effect the other way counts as inactive or inconclusive. Potency means the concentration at half of the fitted maximal effect.

SMILES	FUS yeast rescue	Abeta yeast res	TDP-43 yeast inh	aSyn yeast inh
CCC1CCCCN1S(=O)(=O)c1ccc2c(c1)CCCN2C(C)=O (stereo unspecified)	i	i	?	.
O=C1CC(NS(=O)(=O)c2cc(F)ccc2F)CN1c1ccc2c(c1)OCCO2 (stereo unspecified)	i	i	12.2%	0.8%
Cc1cc(C(=O)N/N=C/c2sccc2C)no1	i	i	17.0%	-0.5%
COc1cccc(=O)c2c(C)n(C)c(C)c12	28.2µM*	i	24.7%	-0.5%
Cc1cc(/C=C2\NC(=S)N(C)C2=O)ccc1N1CCCC1	i	i	-9.2%[0.397 µM]	-0.9%
Nc1ccc(Cl)c(-c2nc3ncccc3o2)c1	?	i	-6.2%	0.7%
O=C(COc1ccccc1)NNC(=S)NC(=O)c1ccccc1	i	?	3.55µM*	?
Cc1ccc(C)c(C(=O)NCCN(C)C)c1	i	i	7.3%	0.2%
Cc1cccc(C)c1NC(=O)C(C1CC1)n1c(=O)c(-c2ccccc2)nc2ccccc21 (stereo unspecified)	i	i	12.6µM*	?
Cc1ccc(C(=O)CCNc2ccc(F)c(Cl)c2)o1	i	i	10µM*	-8.6%
N#Cc1sc(NCc2cccc(Cl)c2)nc1Cl	i	i	14.1µM*	19.1%
Cc1ccc([C@@H]2CC=C(C(=O)O)[C@H](c3ccc(F)cc3)N2S(=O)(=O)c2ccccc2C)cc1	i	i	28.2µM*	-7.5%
COC(=O)c1ccccc1NC(=S)NC(=O)c1ccc(C)cc1	.	i	20µM*	-18.3%
O=C1CCC(OCc2ccccc2)CCN1CC[C@@H](Sc1ccccc1)c1ccccc1 (stereo partly specified)	?	i	-10.5%	?
Oc1ccccc1/C=N/Nc1cccc2cccnc12	i	i	17.8µM*	-16.6%
CCCC[C@@H]1CNC(=S)N1CCc1cccc2ccccc12	i	?	35.5µM*	20.6%
Cc1cccc(-n2ccnc2SCC(=O)Nc2ccccc2C(F)(F)F)c1	i	i	2.6%	3.4%
O=C(CC1N=C2c3ccccc3N=C(SCC(=O)Nc3ccc(F)cc3)N2C1=O)NCc1cccs1 (stereo unspecified)	i	i	13.4%	.
CCOc1ccc(C(=O)OC(C)C(=O)N2CCN(Cc3ccccc3)CC2)cc1 (stereo unspecified)	i	i	3.16µM*	-1.5%
CCOC(=O)[C@@H]1[C@H]2COc3cc(OC)ccc3[C@@H]2N2C(=O)N(c3cccc(F)c3)C(=O)[C@@]12C	i	i	-14.5%	-3.4%
CCCCOc1ccc(C(N)=O)cc1	.	.	.	2.6%
COc1ccc(/C=N/Nc2nc(N3CCCCC3)nc(N3CCCCC3)n2)cc1[N+](=O)[O-]	?	i	-4.2%	-1.8%
COc1ccc2c(c1)OC[C@H]1[C@H]2N2C(=O)c3ccccc3NC(=O)[C@@]2(C)[C@H]1c1ccccc1	i	i	28.2µM*	8.4%
CCCNC(=O)c1nnsc1S(=O)c1ccc(Cl)cc1 (stereo unspecified)	i	i	?	-76.4%
Cc1nc(C/C(=N\Nc2ccccc2)c2ccc(O)cc2O)cs1	i	i	20µM*	0.6%
SMILES	FUS yeast rescue	Abeta yeast res	TDP-43 yeast inh	aSyn yeast inh
c1ccc2c(c1)ccc1nnc(-c3ccc4c(c3)OCO4)n12	i	i	-1.5%	-2.8%
Cc1ccc(CSC2=Nc3ccccc3C3=NC(CCC(=O)NCCc4ccccc4)C(=O)N23)cc1 (stereo unspecified)	i	i	31.6µM*	.
CCCCn1c(=O)c(-c2ccccc2)c(O)c2ccccc21	i	i	17.8µM*	-0.3%
COc1ccccc1CC(=O)Nc1nc(-c2ccc(F)c(F)c2)cs1	i	i	17.8µM*	-7.4%
O=C(C1CCN(c2ncnc3c2nc2n3CCCCC2)CC1)N1CCN(c2cccc(Cl)c2)CC1	?	i	27.5%	8.7%
Cc1ccc(-c2nc(C)c(CCNC(=O)c3ccco3)s2)cc1	i	i	?	-12.2%
C/C(=N/Nc1ccccc1[N+](=O)[O-])c1ccc(C)c([N+](=O)[O-])c1	i	i	4.6%	0.2%
Cc1nn(-c2ccccc2)c(C)c1/C=N/NC(=O)c1cc(C2CC2)[nH]n1	i	i[9.22 µM]	15.6%	8.9%
O=C(Nc1ccc(S(=O)(=O)Nc2cnc3ccccc3n2)cc1)c1ccc(Cl)c([N+](=O)[O-])c1	i	i	1.0%	0.4%
COc1ccccc1NC(=O)CCS(=O)(=O)c1ccc2c(c1)NC(=O)C(C)S2 (stereo unspecified)	i	i	5.1%	-0.3%
Cc1ccc(C(=O)c2cc(C)sc2N)cc1	i	i	?	14.9%
CC1(Cc2ccccc2Cl)C(=O)Nc2c(Cl)ccc(Cl)c21 (stereo unspecified)	i	i	31.6µM*	12.6µM*
O=[N+]([O-])c1ccc(N2CCN(c3ccccc3O)CC2)c(Cl)c1	i	i	14.0%	4.9%
CCOc1ccc(NS(=O)(=O)c2ccc(C(=O)N(C)Cc3cccc(OC)c3OC)cc2)cc1	22.4µM*	i	-12.6%	0.1%
Cc1ccc(-c2ccc(S(=O)(=O)NCc3ccco3)cc2)cc1	i	i	2.1%[9.22 µM]	-0.1%
CC(C)(C)NC(=O)C(c1ccc(C#N)cc1)n1c(=O)c(-c2cc3ccccc3[nH]2)nc2ccccc21 (stereo unspecified)	?	?	25.6%	12.6µM*
Cc1nc(NC(=O)CCc2ccccc2)sc1C	i	i	12.6µM*	1.8%
Cc1ccc2[nH]c(C(=O)O)c(-c3ccccc3)c2c1	i	i	26.5%	-12.1%
COc1ccc(/C=C2\NC(=S)N(CC3CCCO3)C2=O)c(OC)c1C (stereo unspecified)	i	i	12.6µM*	-1.0%
Cc1ccc(S(=O)(=O)N2CCN(C(=O)CN3CCOCC3)C2c2ccccc2)cc1 (stereo unspecified)	i	i	-10.3%	-0.4%
CCCS(=O)(=O)N1CCN(C(=O)c2ccc(-c3ccccc3)cc2)CC1	i	i	17.8µM*	?
CC(C)(C)c1ccc(C(=O)NCC(c2cccnc2)N2CCc3ccccc3C2)cc1 (stereo unspecified)	i	i	22.4µM*	.
Cc1cc(C)n2nc(-c3cccc(Br)c3)cc2n1	i	i	11.2µM*	5.2%
O=C(c1cnn(-c2ccc(F)cc2)c1-n1cccc1)N1CCN(c2cccc(Cl)c2)CC1	i	i	12.6µM*	2.3%
COc1ccc(-c2csc(C)n2)cc1Br	i	i	11.2µM*	0.8%
CCN(CC)C(=O)COc1coc(CN2CCN(c3cccc(Cl)c3)CC2)cc1=O	i	i	-8.8%	-0.8%
CCOC(=O)c1c(NC(=O)COC(=O)c2ccc([N+](=O)[O-])cc2)sc(C(=O)N(C)C)c1C	i	?	12.1%	4.1%
